Format in all cases: functional
Assay [1] has as its system Plasmodium falciparum. Kind of assay: GSK_TCMDC: Inhibition of Plasmodium falciparum 3D7 in whole red blood cells, using parasite LDH activity as an index of growth. Test compounds present at 2uM.
The subject of assay [2] is Plasmodium falciparum. Nature of the assay: GSK_TCMDC: Inhibition of Plasmodium falciparum Dd2 in whole red blood cells, using parasite LDH activity as an index of growth. Test compounds present at 2uM.
In the next assay the test system is HepG2. Nature of the assay: GSK_TCMDC: Percent inhibition of human HepG2 cell line. Test compounds present at 10uM.

Structures are written as SMILES.

As for `COc1cc(OC)cc(C(=O)N2CCOC(CCN3CCC(c4ccccc4)CC3)(c3ccc(Cl)c(Cl)c3)C2)c1` (centres undefined), the Inhibition in the assay on Plasmodium falciparum [1] is on record as 85%; in the assay with Plasmodium falciparum [2] it was 61%; with HepG2, 13%.
In the same order, the values of `Br.CC1(C)NC(N)=NC(=N)N1OCCCc1cc(Cl)c(Cl)cc1Cl` are 95%, 96% and 55%.
Consider `O=C(NCC1CC1)C1CCN(C(c2ccccc2)c2cc(F)cc(F)c2)CC1` (centres undefined), for which the Inhibition in the assay on Plasmodium falciparum [1] amounted to 99%; with Plasmodium falciparum [2], 95%; in the assay on HepG2 it was 0%.
On to `O=C(O)C(F)(F)F.O=C1COC(c2ccccc2)(c2ccccc2)CN1CC1CCN(Cc2ccc(O)cc2Cl)C1` (centres undefined), for which the results for the Inhibition in the assay on Plasmodium falciparum [1], in the assay on Plasmodium falciparum [2] and with HepG2 were 85%, 81% and 53%, respectively.
As for `O=C1C(=Cc2cc(Cc3ccccc3)ccc2O)SC(=S)N1Cc1ccccc1`, the figures for the Inhibition with Plasmodium falciparum [1], in the assay with Plasmodium falciparum [2] and in the assay on HepG2 were 98%, 53% and 16%, respectively.
With `O=C(NCCN1CCCC1)c1cccc(-c2ccc(-c3nc4cc(F)ccc4[nH]3)cc2)c1`, the Inhibition in the assay with Plasmodium falciparum [1] is given as 99%; in the assay on Plasmodium falciparum [2], 85%; in the assay with HepG2 it was 33%.
Regarding `O=C(NCc1ccccc1)c1ncn(CCCN2CCC(N3CCCC3)CC2)c1-c1ccc(Cl)c(Cl)c1.O=CO`, the Inhibition is 89% in the assay with Plasmodium falciparum [1], 36% in the assay with Plasmodium falciparum [2] and 8% in the assay on HepG2.
In the same order, the values of `NC(=O)c1cc(-c2ccccc2)cc2c(C3CCC(NCc4ccccc4)C3)c[nH]c12` (centres undefined) are 95%, 30% and 99%.
On to `CN(CCCc1c[nH]c2ccccc12)CCC1CCC(NC(=O)/C=C/c2ccc(Cl)c(Cl)c2)CC1` (centres undefined), for which the results for the Inhibition in the assay on Plasmodium falciparum [1], with Plasmodium falciparum [2] and in the assay on HepG2 were 99%, 63% and 38%, respectively.
`CCCCCCNC[C@@H](O)[C@H](Cc1ccccc1)NC(=O)c1cc(NCC)cc(N2CCCCS2(=O)=O)c1.Cl`: the Inhibition with Plasmodium falciparum [1] is on record as 100%; in the assay on Plasmodium falciparum [2] it was 98%; in the assay on HepG2, 5%.
In the same order, the values of `COc1cc(NCCCNCc2cn(S(=O)(=O)c3ccccc3)c3ccccc23)nc2ccccc12` are 100%, 77% and 36%.
For the molecule `O=C(Nc1cccc(CN2CCCN(Cc3ccc(O)cc3)CC2)c1)c1ccc(-c2ccccc2)cc1.O=C(O)C(F)(F)F`, the figures for the Inhibition in the assay with Plasmodium falciparum [1], with Plasmodium falciparum [2] and in the assay on HepG2 were 100%, 93% and 33%, respectively.
`Cl.c1ccc(C(c2cccs2)N2CCN(Cc3ccc(OCCCN4CCCCC4)cc3)CC2)cc1` (centres undefined): the values for the Inhibition in the assay with Plasmodium falciparum [1], in the assay on Plasmodium falciparum [2] and in the assay with HepG2 were 91%, 14% and 41%, respectively.
In the case of `O=[N+]([O-])c1ccc(/C=N/Nc2cc(-c3ccccc3)nc3ccccc23)o1`, the Inhibition in the assay on Plasmodium falciparum [1] is 93%; with Plasmodium falciparum [2], 49%; in the assay on HepG2 it was 48%.
The matching figures for `Cn1nccc1C(=O)NCCNCc1cccc(-c2ccc(-c3nc4ccccc4[nH]3)s2)c1.O=C(O)C(F)(F)F`: 100%, 94% and 22%.
In the same order, the values of `O=S(=O)(Nc1cccc(CCN2CCC(N3CCCCC3)CC2)c1)c1ccc2c(c1)OCCO2` are 91%, 5% and 8%.
Consider `Cc1cc(NCCCOc2ccc(Cl)cc2)nc(NCc2ccccc2)n1.Cl`, for which the Inhibition in the assay with Plasmodium falciparum [1] stood at 95%; in the assay on Plasmodium falciparum [2], 20%; with HepG2, 45%.
For `O=C(/C=C/c1ccc(Cl)c(Cl)c1)NCCCCCN1CCC(NC(=O)NC2CCCC2)CC1`, the Inhibition is listed as 99% in the assay on Plasmodium falciparum [1], 31% with Plasmodium falciparum [2] and 21% in the assay on HepG2.
As for `Cc1c(CCNC(=O)CCCN2CC(C)CC(C)C2)c2ccccc2n1C.Cl` (centres undefined), the Inhibition with Plasmodium falciparum [1] is recorded as 87%; in the assay on Plasmodium falciparum [2], 100%; with HepG2, 8%.
Take `N#Cc1cccc(C(=O)Nc2ccc(-c3cccc(CN4CCC(O)CC4)c3)cc2)c1.O=C(O)C(F)(F)F`: the Inhibition in the assay with Plasmodium falciparum [1] was found to be 100%; in the assay with Plasmodium falciparum [2] it was 68%; in the assay on HepG2, 33%.
As to `COc1ccc(CN(C)CCOc2ccc(NC(=O)c3cccc4c(=O)cc(-c5ccccc5)[nH]c34)cc2)cc1OC`, the Inhibition stood at 98% in the assay on Plasmodium falciparum [1], 44% with Plasmodium falciparum [2] and 13% with HepG2.
In the same order, the values of `CC(=O)c1cccc(NC(=O)C2c3ccccc3C(=O)N(CC(C)C)C2c2cccs2)c1` (centres undefined) are 100%, 100% and 11%.
The matching figures for `Cc1ccccc1C1CCN(C2CCC(NC(=O)/C=C/c3cc(F)ccc3F)CC2)CC1` (centres undefined): 85%, 36% and 47%.
Consider `Cc1ccccc1C1CCN(C2CCC(NC(=O)/C=C/c3c(F)ccc(F)c3F)CC2)CC1` (centres undefined), for which the Inhibition in the assay with Plasmodium falciparum [1] worked out at 82%; in the assay on Plasmodium falciparum [2] it was 33%; in the assay with HepG2, 37%.
Take `CC(C)(C)COc1ccc2c(N)n[nH]c2c1.Cl`: the Inhibition stood at 90% with Plasmodium falciparum [1], 8% in the assay with Plasmodium falciparum [2] and 31% in the assay with HepG2.
Take `C[C@H](Cc1ccc(OCCCCCCCOc2ccc(C[C@@H](C)NC[C@H](O)c3cccc(Cl)c3)cc2)cc1)NC[C@H](O)c1cccc(Cl)c1.Cl`: the Inhibition in the assay on Plasmodium falciparum [1] is recorded as 99%; with Plasmodium falciparum [2], 97%; in the assay on HepG2, 99%.
Regarding `O=C(/C=C/c1ccc(Cl)c(Cl)c1)NCCCCCN1CC[C@H](NC(=O)c2ccc3c(c2)OCO3)C1`, the Inhibition in the assay on Plasmodium falciparum [1] is 94%; with Plasmodium falciparum [2], 3%; with HepG2, 32%.
`Cc1[nH]c(C)c(-c2ccc(-c3cccc(C(F)(F)F)c3)nc2)c(=O)c1Br`: the figures for the Inhibition in the assay with Plasmodium falciparum [1], in the assay with Plasmodium falciparum [2] and in the assay on HepG2 were 97%, 96% and 28%, respectively.

The Inhibition is the relative decrease from the control value, in per cent. Read a high Inhibition as a strong effect.

These data come from ChEMBL document CHEMBL1157539, “Thousands of chemical starting points for antimalarial lead identification” (Nature, 2010).
